# In publication PMC7862700, “An all-to-all approach to the identification of sequence-specific readers for epigenetic DNA modifications on cytosine”:
# Columns and labels:
# Experiment in all cases: DAPPL (digital affinity profiling via proximity ligation, sequencing); 10 mM Tris-HCl pH 7.5, 50 mM NaCl, 1 mM DTT, 4% glycerol, room temperature, 30 min; GST-TFs on glutathione beads, 16-mer random dsDNA library, 0.1% formaldehyde crosslink after washing; high values mean tight binding
# Details in all cases: protein: recombinant; tags: N-terminal GST; dsDNA, one strand shown
# FLI1 = target: T1, FLI1 (Homo sapiens, UniProt Q01543 1-452)
# T1 sequence: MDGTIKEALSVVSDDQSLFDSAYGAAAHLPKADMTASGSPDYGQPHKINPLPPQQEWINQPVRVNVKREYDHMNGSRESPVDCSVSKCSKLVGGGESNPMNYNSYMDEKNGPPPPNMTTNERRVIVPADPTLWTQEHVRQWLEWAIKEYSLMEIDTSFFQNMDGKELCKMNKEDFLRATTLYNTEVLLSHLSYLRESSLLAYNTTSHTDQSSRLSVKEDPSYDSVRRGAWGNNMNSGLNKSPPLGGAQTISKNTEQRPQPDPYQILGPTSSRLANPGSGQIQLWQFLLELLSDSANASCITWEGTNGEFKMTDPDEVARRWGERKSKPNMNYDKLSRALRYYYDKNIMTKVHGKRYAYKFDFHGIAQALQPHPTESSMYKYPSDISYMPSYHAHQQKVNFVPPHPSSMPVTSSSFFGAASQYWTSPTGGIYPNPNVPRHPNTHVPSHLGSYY
# Outline: (§1)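 A tag-only sample was pooled with DNA-barcoded human transcription factors that had been expressed in yeast as GST fusions and captured on glutathione beads. The pools were incubated for 30 min at room temperature with 200 nmole of a random double-stranded 16-mer DNA library in Tris/NaCl/DTT/glycerol buffer, then washed, crosslinked with 0.1% formaldehyde, proximity-ligated (BsaI/T4 ligase, 1 h, 37 °C), PCR-amplified and sequenced on an Illumina NextSeq500. Binding signal is each hexamer's read frequency for a factor divided by its frequency for the tag-only sample.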
# ELK1 = target: T2, ELK1 (Homo sapiens, UniProt P19419 1-428)
# T2 sequence: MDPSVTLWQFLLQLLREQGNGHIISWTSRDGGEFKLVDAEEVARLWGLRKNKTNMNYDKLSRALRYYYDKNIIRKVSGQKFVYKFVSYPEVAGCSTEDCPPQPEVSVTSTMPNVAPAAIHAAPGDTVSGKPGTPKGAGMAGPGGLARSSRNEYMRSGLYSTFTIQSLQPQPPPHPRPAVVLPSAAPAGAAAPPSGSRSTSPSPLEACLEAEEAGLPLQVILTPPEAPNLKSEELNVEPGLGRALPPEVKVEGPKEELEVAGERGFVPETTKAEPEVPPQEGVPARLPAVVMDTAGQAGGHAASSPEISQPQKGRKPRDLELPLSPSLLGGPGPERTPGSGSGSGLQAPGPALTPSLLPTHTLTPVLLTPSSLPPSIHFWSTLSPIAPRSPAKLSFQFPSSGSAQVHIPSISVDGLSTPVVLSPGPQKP
# Outline: as §1
# GABPA = target: T3, GABPA (Homo sapiens, UniProt Q06546 1-454)
# T3 sequence: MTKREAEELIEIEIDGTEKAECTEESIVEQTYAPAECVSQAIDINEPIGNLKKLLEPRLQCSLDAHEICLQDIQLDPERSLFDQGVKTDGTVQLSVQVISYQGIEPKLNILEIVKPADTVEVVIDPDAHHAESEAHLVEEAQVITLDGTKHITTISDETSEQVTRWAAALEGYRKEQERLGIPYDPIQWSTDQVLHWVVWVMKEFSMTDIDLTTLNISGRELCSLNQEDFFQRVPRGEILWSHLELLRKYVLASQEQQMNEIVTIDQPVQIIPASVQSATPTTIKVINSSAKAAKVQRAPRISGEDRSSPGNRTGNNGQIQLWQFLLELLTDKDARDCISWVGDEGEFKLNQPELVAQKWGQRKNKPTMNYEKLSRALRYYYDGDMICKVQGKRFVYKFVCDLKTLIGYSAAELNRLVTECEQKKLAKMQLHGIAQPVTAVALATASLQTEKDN
# Outline: as §1
# ERG = target: T4, ERG (Homo sapiens, UniProt P11308 1-479)
# T4 sequence: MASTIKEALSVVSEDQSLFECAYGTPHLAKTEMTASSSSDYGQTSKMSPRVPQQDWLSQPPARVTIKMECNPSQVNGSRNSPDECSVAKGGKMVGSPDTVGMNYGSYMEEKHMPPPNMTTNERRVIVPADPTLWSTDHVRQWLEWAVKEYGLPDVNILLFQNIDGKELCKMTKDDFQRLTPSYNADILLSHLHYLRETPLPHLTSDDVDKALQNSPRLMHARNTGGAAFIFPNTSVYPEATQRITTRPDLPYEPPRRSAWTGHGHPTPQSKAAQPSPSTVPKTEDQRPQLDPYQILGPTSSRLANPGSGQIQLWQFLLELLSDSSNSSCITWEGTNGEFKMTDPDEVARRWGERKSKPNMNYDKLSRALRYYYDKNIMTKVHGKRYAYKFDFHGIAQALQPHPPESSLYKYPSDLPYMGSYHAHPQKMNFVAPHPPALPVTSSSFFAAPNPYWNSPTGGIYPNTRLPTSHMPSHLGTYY
# Outline: as §1
# ELF1 = ELF1 (Homo sapiens, UniProt P32519 1-619)
# Outline: as §1
# EHF = target: T5, EHF (Homo sapiens, UniProt Q9NZC4 1-300)
# T5 sequence: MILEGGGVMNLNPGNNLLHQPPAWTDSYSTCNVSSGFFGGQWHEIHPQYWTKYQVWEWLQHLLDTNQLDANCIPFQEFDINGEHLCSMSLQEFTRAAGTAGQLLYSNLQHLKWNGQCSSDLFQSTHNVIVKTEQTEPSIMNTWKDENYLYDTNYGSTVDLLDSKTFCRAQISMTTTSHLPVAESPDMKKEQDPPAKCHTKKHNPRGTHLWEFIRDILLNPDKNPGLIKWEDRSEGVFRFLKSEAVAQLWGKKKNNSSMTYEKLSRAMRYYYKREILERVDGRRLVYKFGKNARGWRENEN
# Outline: as §1
# SPI1 = SPI1 (Homo sapiens, UniProt P17947 1-270)
# Outline: as §1
# SPIB = SPIB (Homo sapiens, UniProt Q01892 1-262)
# Outline: as §1
# ELK3 = target: T6, ELK3 (Homo sapiens, UniProt P41970 1-407)
# T6 sequence: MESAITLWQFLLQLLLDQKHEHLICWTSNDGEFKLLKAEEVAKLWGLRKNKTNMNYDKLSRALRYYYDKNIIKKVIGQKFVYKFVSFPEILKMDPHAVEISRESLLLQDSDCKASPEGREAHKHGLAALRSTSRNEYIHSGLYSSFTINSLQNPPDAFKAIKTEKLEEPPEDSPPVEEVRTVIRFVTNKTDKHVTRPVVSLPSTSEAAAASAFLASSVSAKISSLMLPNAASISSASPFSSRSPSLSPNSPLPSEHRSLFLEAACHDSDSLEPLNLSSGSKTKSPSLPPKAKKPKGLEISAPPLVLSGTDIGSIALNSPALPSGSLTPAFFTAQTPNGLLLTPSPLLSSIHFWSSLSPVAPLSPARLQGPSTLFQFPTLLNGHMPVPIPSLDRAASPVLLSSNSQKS
# Outline: as §1
# SPIB, sequence (Q01892 whole entry): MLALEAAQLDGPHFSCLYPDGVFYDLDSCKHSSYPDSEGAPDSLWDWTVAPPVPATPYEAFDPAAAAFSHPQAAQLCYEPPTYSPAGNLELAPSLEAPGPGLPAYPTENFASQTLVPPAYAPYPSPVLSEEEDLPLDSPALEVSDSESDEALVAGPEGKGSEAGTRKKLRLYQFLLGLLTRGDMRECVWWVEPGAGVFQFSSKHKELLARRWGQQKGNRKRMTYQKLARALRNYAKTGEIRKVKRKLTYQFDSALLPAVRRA
# ELF1, sequence (P32519 whole entry): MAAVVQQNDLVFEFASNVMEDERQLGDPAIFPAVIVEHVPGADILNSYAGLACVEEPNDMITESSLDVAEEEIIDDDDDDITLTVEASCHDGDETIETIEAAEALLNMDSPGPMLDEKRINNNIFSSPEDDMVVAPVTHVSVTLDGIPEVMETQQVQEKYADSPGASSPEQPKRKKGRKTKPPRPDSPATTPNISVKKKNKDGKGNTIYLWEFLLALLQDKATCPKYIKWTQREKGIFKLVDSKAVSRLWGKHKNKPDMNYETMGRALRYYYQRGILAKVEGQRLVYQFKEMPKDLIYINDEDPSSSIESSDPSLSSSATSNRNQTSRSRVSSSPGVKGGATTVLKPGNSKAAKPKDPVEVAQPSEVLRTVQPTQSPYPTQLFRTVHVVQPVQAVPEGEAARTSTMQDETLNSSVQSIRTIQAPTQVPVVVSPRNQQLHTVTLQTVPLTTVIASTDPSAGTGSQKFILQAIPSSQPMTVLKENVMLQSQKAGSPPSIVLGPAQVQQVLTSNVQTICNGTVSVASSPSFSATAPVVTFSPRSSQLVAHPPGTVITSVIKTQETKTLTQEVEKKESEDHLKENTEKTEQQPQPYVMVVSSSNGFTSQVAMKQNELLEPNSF
sequence,measurement,setting,value
TCCTAC,binding signal,FLI1,"1.48 fold enrichment (6-mer frequency, TF over GST control)"
same,binding signal,ELK1,"1.46 fold enrichment (6-mer frequency, TF over GST control)"
same,binding signal,GABPA,"1.43 fold enrichment (6-mer frequency, TF over GST control)"
same,binding signal,ERG,"1.42 fold enrichment (6-mer frequency, TF over GST control)"
same,binding signal,ELF1,"1.31 fold enrichment (6-mer frequency, TF over GST control)"
same,binding signal,EHF,"1.45 fold enrichment (6-mer frequency, TF over GST control)"
same,binding signal,SPI1,"1.52 fold enrichment (6-mer frequency, TF over GST control)"
same,binding signal,SPIB,"1.65 fold enrichment (6-mer frequency, TF over GST control)"
same,binding signal,ELK3,"1.56 fold enrichment (6-mer frequency, TF over GST control)"
